# Compounds with a hit are over-represented: about 3.8% of the library has one in this group of screens.
# proKLK7 act = activators of human kallikrein-7 zymogen; P49862; purified proKLK7, EDANS-DABCYL substrate fluorescence; 100% is mature enzyme control, 0% vehicle; activation, % at 7 µM; 0.9% of 370,000 active; AID 652039;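 active means activation above the mean of all tested compounds plus 3 SD, computed per campaign excluding outliers beyond control limits, cut at about 13% in these data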
# rRNA inh HTS = inhibitors of bacterial rRNA selective over humanized ribosomes. GFP signal change (wild-type ribosome), % (no concentration beside the values). E. coli WT GFP vs humanized-ribosome RFP mutants, fluorescence, 24 h; active compounds read low; DMSO median 0, no signal -100. 1.6% of 350,000 active;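 active means significant combined selectivity score with lowered wild-type GFP, culture density cut under 30%, mutant RFP and density less affected; inactive means any of these conditions unmet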
# ADAM17 inh = inhibitors of human ADAM17 | recombinant ADAM17, EDANS/DABCYL FRET peptide cleavage | inhibition, % at 6.95 µM | 0.83% of 370,000 active;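 active means inhibition above the mean of compounds lying between control limits plus 3 SD, set per campaign, cut at about 8.5% in these data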;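 further: 0% = DMSO-only wells as the low control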
# FGF22 binding = FGF22 (human) thermal shift binding; Q9HCT0; recombinant FGF22 thermal shift, SYPRO orange fluorescence; percent of sucrose octasulfate shift, DMSO zero; activity (Tm shift, normalised), % at 9.99 µM; 1.5% of 340,000 active; AID 651658;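 active means mean Tm shift, scaled 0 neutral to 100 positive control, at about 1.3% or above, every replicate too, limit read from the data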
# ADAM10 inh = inhibits human ADAM10 | recombinant ADAM10, EDANS/DABCYL FRET peptide cleavage, 3 h | inhibition, % at 7 µM | 0.62% of 370,000 active;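 active means inhibition above a per-campaign cutoff equal to the mean of compounds falling between control-based bounds plus 3 SD, cut at about 20% in these data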;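 further: 0% = DMSO wells while the 100% control is not disclosed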
# Target sequence (O14672 214-748 limits assumed): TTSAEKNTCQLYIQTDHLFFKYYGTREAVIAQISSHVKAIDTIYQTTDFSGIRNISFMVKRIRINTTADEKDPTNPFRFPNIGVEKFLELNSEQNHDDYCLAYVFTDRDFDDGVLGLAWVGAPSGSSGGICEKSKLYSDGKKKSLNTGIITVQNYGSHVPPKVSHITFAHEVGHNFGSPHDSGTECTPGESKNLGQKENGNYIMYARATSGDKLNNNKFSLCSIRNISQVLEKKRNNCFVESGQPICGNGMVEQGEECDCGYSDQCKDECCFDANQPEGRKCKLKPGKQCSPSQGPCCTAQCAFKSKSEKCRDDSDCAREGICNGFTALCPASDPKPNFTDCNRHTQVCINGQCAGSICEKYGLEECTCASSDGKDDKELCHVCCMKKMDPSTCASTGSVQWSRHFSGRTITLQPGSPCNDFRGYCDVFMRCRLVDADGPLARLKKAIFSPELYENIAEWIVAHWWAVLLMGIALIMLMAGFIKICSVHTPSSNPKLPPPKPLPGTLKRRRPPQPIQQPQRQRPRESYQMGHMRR
# KLK7 act conf = confirmation of human kallikrein-7 zymogen activators. shares compounds with proKLK7 act. purified proKLK7, EDANS-DABCYL substrate fluorescence; scaled: vehicle 0, mature enzyme 100. activation, % at 7 µM. 68% of 3,200 active. AID 686949;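 active means activation, as change over the incubation, above the mean of all tested compounds plus 3 SD, cut at about 13% in these data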
# EDANS interfere = optically interferes with EDANS-DABCYL signal, flagging KLK7 hits | 80% of 3,200 active | activation, % at 7 µM | EDANS-DABCYL substrate fluorescence interference, no enzyme, 4 h; solvent 0%, active enzyme control 100% | shares compounds with proKLK7 act;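 active means activation above the all-compound mean plus 3 SD, ignoring values outside control-based bounds, cut at about 4.8% in these data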;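 further: value is the 4 h activation minus the activation read at time zero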
# * = called active by the depositor; i = inactive; . = no result given.
SMILES,proKLK7 act,rRNA inh HTS,ADAM17 inh,FGF22 binding,ADAM10 inh,KLK7 act conf,EDANS interfere
O=C(C[C@H]1CC[C@H]2[C@@H](COC[C@H](O)CN2C(=O)Nc2ccccc2)O1)NCCCN1CCOCC1,.,2.6,.,-0.1,.,.,.
O=C(Cc1cc(=O)oc2cc(O)ccc12)NC(Cc1ccc(Cl)cc1)C(=O)O (stereo unspecified),45.7*,3.3,i,-0.4,i,65.0*,68.0*
CCOc1ccc(/C=N/NC(=O)c2nnn(-c3nonc3N)c2-c2cccs2)cc1,80.3*,3.1,-4.0,0.2,-1.7,-28.1,-231.5
Cc1ccc(NC(=O)CN2C(=O)S/C(=C\c3cccn3-c3cccc(C(=O)O)c3)C2=O)cc1C,0.6,14.9,-0.5,0.1,-11.4,.,.
CN1Cc2c(N3CCOCC3)nc3sc(C(=O)c4ccc(Br)cc4)c(N)c3c2CC1(C)C,-1.1,-18.3,0.8,-0.3,-6.0,.,.
COCC(=O)N(C)C[C@@H]1Oc2ncc(C#C[C@H](C)O)cc2C(=O)N([C@@H](C)CO)C[C@H]1C,.,3.7,.,0.0,.,.,.
CCCCn1nc2cc(C(=O)NCC3CC3)ccc2c1OCC,17.6*,-4.6,-241.8,0.1,i,-2.9,-5.4
COc1ccc(-c2ccc(C3C(C#N)=C(N)Oc4n[nH]c(C)c43)o2)cc1 (stereo unspecified),14.5*,.,-11.7,.,-58.0,8.8,9.0*
COC(=O)c1cc(-c2ccc(C)cc2)c(=O)n2c1CCC2,0.4,.,-13.3,.,-37.8,.,.
CC(C)[C@@H]1COCc2cn(nn2)CCC[C@@H](C)C(=O)N1,.,7.5,.,.,.,.,.
Cc1noc(C)c1NC(=O)N(C)C[C@@H]1Oc2ccc(NC(=O)Nc3ccc4c(c3)OCO4)cc2C(=O)N([C@@H](C)CO)C[C@H]1C,.,4.9,.,0.0,.,.,.
C[C@@H]1CN(C)C(=O)Cc2cc(N)ccc2O[C@H]1CN(C)C,.,-1.4,.,.,.,.,.
CCc1cc(=O)oc2c(CN3CCN(C)CC3)c(O)c(Cl)cc12,69*,.,i,.,i,62*,70*
CCC1CN(C)C2Cc3c([nH]c4ccccc34)C(=O)CC1C2C(=O)OC (stereo unspecified),13.5*,.,-58.7,0.0,-241.8,6.7,8.1*
CCOCCCNC(=O)Cc1ccc(F)cc1,-0.2,-4.2,-0.8,0.1,-5.7,.,.
CS(=O)(=O)Nc1ccc2c(c1)[C@H]1C[C@H](CC(=O)O)O[C@@H](CO)[C@H]1O2,.,4.0,.,.,.,.,.
C=CCN(CC=C)c1nc2ccccc2nc1C(C#N)C(=O)OCCOC (stereo unspecified),43.1*,.,-414.9,.,i,19.6*,18.2*
O=C(c1ccncc1)N1CC(=O)N2[C@H](CO)[C@@H](c3ccc(-c4ccccc4)cc3)[C@@H]2C1,.,0.9,.,.,.,.,.
Cc1coc2c(C)c3oc(=O)c(CCC(=O)N[C@H](C(=O)O)C(C)C)c(C)c3cc12,15.7*,-7.0,-77.1,-0.3,-303.0,7.5,10.1*
CNC(=O)C(C)N1c2cccc3cccc(c23)S1(=O)=O (stereo unspecified),14.8*,5.1,-56.3,-0.1,-143.2,8.6,13.2*
CNc1cncc(-c2ccc(C)cc2)n1,30.0*,6.3,i,-0.3,i,41.2*,40.7*
CCN1CCN(CCCNC(=O)c2ccc3c(c2)N(Cc2ccccc2)CCS3)CC1,35.4*,-2.8,i,0.0,i,-25.6,-28.4
Cc1cc(C(=O)COc2ccc3ccc(=O)oc3c2)c(C)n1C,137.8*,4.7,-202.8,0.0,i,79.0*,84.9*
CNc1cncc(-c2cc(OC)c(OC)c(OC)c2)n1,24.6*,-3.3,i,-0.4,i,16.5*,21.7*
OC1CCCN(Cc2c3ccccc3cc3ccccc23)C1 (stereo unspecified),15.4*,.,-188.1,.,i,-1.8,-2.3
SMILES,proKLK7 act,rRNA inh HTS,ADAM17 inh,FGF22 binding,ADAM10 inh,KLK7 act conf,EDANS interfere
CN(C(=O)C1CCCO1)c1nnc(-c2ccccn2)s1 (stereo unspecified),98.5*,.,-142.5,.,i,94.1*,94.8*
COc1cc(C=Nc2ccccc2C(=O)Nc2ccccc2)cc(OC)c1OC,18.7*,2.0,-272.4,0.0,i,17.9*,22.4*
CCC(=O)N1[C@@H]2c3cccc(=O)n3C[C@@H]2[C@@H](CO)[C@@H]1C(=O)NCc1ccc(F)cc1,.,2.3,.,0.1,.,.,.
Cc1noc(C)c1S(=O)(=O)N(C)C[C@H]1Oc2ccc(NC(=O)Nc3ccc(C(F)(F)F)cc3)cc2C(=O)N([C@H](C)CO)C[C@@H]1C,.,-5.5,.,.,.,.,.
COc1cc(OC)c2ccc(=O)oc2c1,89.9*,6.5,i,0.0,i,49.2*,61.1*
CC(C)Sc1nc(N2CCOCC2)c2c(c1C#N)CC(C)(C)N(C)C2,35.2*,.,-50.5,.,-140.5,0.4,1.5
CCOC(=O)c1c(NC(=O)CSc2nnc(-c3cccnc3)n2Cc2ccco2)sc(C)c1C,13.5*,.,-2.1,.,10.9,0.9,2.3
CN1Cc2c(N3CCOCC3)nc3sc(C#N)c(N)c3c2CC1(C)C,16.7*,-14.7,-329.6,-0.1,i,67.8*,70.0*
COc1ccccc1NC(=O)c1ccc(C(=O)Nc2ccccc2OC)nc1,0.1,2.2,2.0,-0.1,2.5,.,.
O=C(COc1ccc(Cl)cc1)Nc1c(-c2cccs2)nc2ccccn12,12.7*,12.4,-37.0,0.0,-114.9,9.8,0.3
CCCCNC(=O)c1ccc2c(OCC)n(CCCC)nc2c1,2.4,0.9,-167.8,-0.1,i,.,.
CCOc1ccccc1C(=O)N/N=C/c1coc2ccc(C)cc2c1=O,23.9*,3.6,-0.9,-0.1,-13.1,57.5*,54.3*
C[C@@H]1CN([C@@H](C)CO)C(=O)c2cc(NC(=O)c3ccccc3)ccc2O[C@@H](C)CCCCO[C@@H]1CN(C)Cc1ccncc1,.,-3.0,.,-0.4,.,.,.
CO[C@@H]1CN(C)C(=O)c2ccc(NC(=O)c3nc4ccccc4s3)cc2OC[C@@H](C)N(Cc2ccncc2)C[C@H]1C,.,-8.1,.,0.1,.,.,.
COCCNC(=S)NCCCNc1nc2cc3c(cc2cc1C#N)OCO3,25.2*,.,i,.,i,14.4*,19.0*
COc1ccc(Cn2cccc(NC(=O)Nc3ccc(F)cc3)c2=O)cc1,0.0,-17.9,-5.9,0.1,-13.3,.,.
C#CCn1c(=NC(=O)c2ccc(S(=O)(=O)N3CCCc4ccccc43)cc2)sc2cc(S(N)(=O)=O)ccc21,50.8*,9.1,2.3,0.1,11.1,7.5,23.9*
CCCNC(=O)N1CC2(CCN(Cc3cccc(OC)c3)CC2)c2c(n(C)c3cc(OC)ccc23)[C@@H]1CO,.,1.5,.,0.0,.,.,.

# Source: PubChem
